ChEMBL document CHEMBL1157539, “Thousands of chemical starting points for antimalarial lead identification” (Nature, 2010)

Key:
Type in all cases: functional
[1] = test system: Plasmodium falciparum; assay: GSK_TCMDC: Inhibition of Plasmodium falciparum 3D7 in whole red blood cells, using parasite LDH activity as an index of growth. Test compounds present at 2uM
[2] = test system: Plasmodium falciparum; assay: GSK_TCMDC: Inhibition of Plasmodium falciparum Dd2 in whole red blood cells, using parasite LDH activity as an index of growth. Test compounds present at 2uM
[3] = test system: HepG2; assay: GSK_TCMDC: Percent inhibition of human HepG2 cell line. Test compounds present at 10uM.

SMILES	Inhibition [1] [%]	Inhibition [2] [%]	Inhibition [3] [%]
Cc1cc(N2CCOCC2)nc2ccc(NC(=O)c3cccc([N+](=O)[O-])c3)cc12	97	37	0
CC(C)(C)C1CC(=O)CC2C(=O)N(C3CCCCC3)C(=O)C21 (stereo unspecified)	97	27	0
O=C(Cc1cccc2ccccc12)N1CCc2cc3nccc(N4CCN5CCC[C@H]5C4)c3cc21	100	99	3
CCCCCCN1CCC(NCc2cccc([N+](=O)[O-])c2)CC1.O=C(O)C(F)(F)F	100	16	0
COc1cc(NC2=NS(=O)(=O)c3cc(Cl)ccc3N2C)cc(OC)c1OC.O=C(O)C(F)(F)F	100	100	0
CCC(C)(C)c1ccc(OCCCC(=O)Nc2ccc(Cl)c([N+](=O)[O-])c2)c(C(C)(C)CC)c1	92	88	0
COc1cc2nc(N[C@@H](CO)c3ccccc3)nc(NCc3ccccc3)c2cc1OC	100	71	6
CCN1CCN(Cc2ccc(-c3ccc(NS(=O)(=O)c4cccc5cccnc45)cc3)cc2)CC1.O=C(O)C(F)(F)F	90	42	29
CCOc1cc(C(=O)NC2CC(C)(C)N(C)C(C)(C)C2)ccc1-c1nc2cc(Cl)c(Cl)cc2[nH]1	100	49	64
O=C(Nc1cccc(-c2cccc(-c3nc4cc(C(F)(F)F)ccc4[nH]3)c2)c1)Nc1ccc(F)c(F)c1F	99	100	71
COc1ccc(CNc2nccc3ccc(-c4ccc5nccn5c4)cc23)cc1.O=C(O)C(F)(F)F	95	47	17
CCCCc1cc(NCc2ccncc2)nc(Nc2ccc(OC)cc2)n1	93	22	11
CN(C)CC(=O)Nc1cccc(Nc2nccc(NCC(O)c3ccccc3)n2)c1 (stereo unspecified)	100	3	30
CN1CCC(C(=O)Nc2ccc(-c3ccc(-c4nc5cc(C(F)(F)F)ccc5[nH]4)s3)cc2)CC1	100	95	53
Br.CC1(C)NC(N)=NC(=N)N1OCCSCc1cc(Cl)sc1Cl	93	72	70
Cc1cccc2nc(-c3cccc(-c4ccc(NC(=O)NC(C)C)cc4)c3)[nH]c12	98	44	30
O=C(NCCc1ccccc1)c1cc(-c2cccnc2)cnc1NCC1CC1	93	35	3
CCCN(CC1CC1)c1ncc(-c2ccccc2CNCc2ccccc2O)cn1	100	98	4
O=C(Cc1cccc(O)c1)NCC(Cc1ccc(O)cc1)c1ccccc1 (stereo unspecified)	91	97	0
COc1cccc2c(N/N=C/c3ccccc3[N+](=O)[O-])ccnc12	99	43	8
CN1CCCC1CCNc1ncc2c(-c3ccc(NC(=O)Nc4cc(C(F)(F)F)ccc4F)c(F)c3)nn(C)c2n1.O=C(O)C(F)(F)F (stereo unspecified)	99	90	100
Cc1cccc(CCNC(=O)c2cc(Br)cc(N3CCN(c4ccncc4)CC3)c2)c1.O=C(O)C(F)(F)F	96	53	48
COc1ccc(Oc2ccc(-c3c(O)cc(C)nc3C)cc2)cc1	93	88	0
Nc1ccc2[nH]cc(C3CCN(CCC4CCN(C(=O)/C=C/c5ccc(Cl)c(Cl)c5)CC4)CC3)c2n1	100	78	27

SMILES	Inhibition [1] [%]	Inhibition [2] [%]	Inhibition [3] [%]
O=C(NCCN1CCCCC1)c1ccc(CNC(=O)c2ccc(O)c(-c3ccc(Cl)c(Cl)c3)c2)cc1	93	68	3
O=C(O)C(F)(F)F.c1ccc(C2CCN(Cc3ccc(-c4c[nH]c5nc(NC6CCCC6)ncc45)cc3)CC2)cc1	82	9	39
Cl.Nc1ncc(Cc2cc(Cl)c(N)c3ncccc23)c(N)n1	89	95	5
CC(C)c1ccc(NC(=O)NC2CCN(CCCCCN(C)C(=O)/C=C/c3ccc(Cl)c(Cl)c3)C2)cc1 (stereo unspecified)	99	3	28
O=C(O)C(F)(F)F.c1cc(-c2ccc(CNC3CCOCC3)cc2)cc(-c2nc3ccccc3[nH]2)c1	100	100	30
COc1ccc2ncc(F)c([C@@H](O)CN3CCC(NCc4cc5c(cn4)OCCO5)CC3)c2c1.Cl	100	98	0
COc1ccc(NC(=O)Nc2ccc(-c3ccncc3)c(Cl)c2)cc1N1CCN(C)CC1	98	62	19
CCn1ccc2c3c(N)nc(N)nc3ccc21	99	2	61
COCCNc1nc(N2CCC(CNC(=O)c3ccc(-c4ccc(C(=O)N(C)C)cc4C)cc3)CC2)nc2cc(OC)c(OC)cc12	98	97	12
Cc1cccc(CN2CCC(Oc3ccc(NC(=O)c4cccs4)cc3Cl)CC2)n1.O=C(O)C(F)(F)F	86	88	27
C=C[C@]1(C)C[C@@H](OC(=O)CSC2CN3CCC2C3)[C@@]2(C)C3C(=O)CC[C@@]3(CC[C@H]2C)[C@@H](C)[C@@H]1O.Cl (stereo partly specified)	91	75	18
CN(C)/C(=N/C(=N)Nc1ccc(Cl)cc1)NCCCCCCN/C(=N\C(=N)Nc1ccc(Cl)cc1)N(C)C	97	98	11
Cc1[nH]c(C)c(-c2ccc(Oc3ccc(F)cc3)cc2)c(=O)c1Cl	99	98	14
COc1ccc2nccc(NC(=O)OC3CCC(NCc4ccc5c(n4)NC(=O)CS5)CC3)c2c1 (stereo unspecified)	98	39	9
CCOC(=O)c1ccc(OCCOc2ccccc2)cc1	99	0	63
CCCNCc1ccc(-c2ccc(CN(C(=O)c3nn(-c4ccccc4)nc3C)C3CCOCC3)cc2)nc1.O=C(O)C(F)(F)F	98	0	14
Cc1cccc2nc(-c3cccc(-c4cccc(NC(=O)NCc5ccccc5)c4)c3)[nH]c12	94	27	12
COc1ccc(CNC2CCN(c3ccc(NC(=O)c4cccc(Cl)c4)cc3)CC2)cc1OC	96	13	26
Cc1nc(-c2nc(N3CCC(O)CC3)ncc2-c2ccsc2)sc1C	83	35	6
Cc1cc(NCCc2ccccc2)nc(NC(=N)Nc2cccc([N+](=O)[O-])c2)n1	100	100	21
COc1cc2nc(NCCn3nc(C)cc3C)nc(NCCc3ccccc3)c2cc1OC	100	100	28
O=C(CCc1cccnc1)Nc1ccc(-c2cccc(-c3nc4cc(F)ccc4[nH]3)c2)cc1	86	9	67
COc1ccccc1NC(=O)CSc1nc2cccnc2n1-c1ccccc1OC	94	91	0
